Results filed as inconclusive are left out. Calls of active or inactive are those of the source. Calls follow the shape of the dose curve; as a rule, active = well fitted inhibition curve with a large enough effect; inconclusive = small, poorly fitted or top-dose-only effect; inactive = no such curve, though single readings can be large or run the other way.
Biological target: Coelenterazine h 2-monooxygenase (Renilla reniformis) (UniProt P27652)
Test: qHTS Assay for Inhibitors of Sea Pansy Luciferase from the GSK Published Protein Kinase Inhibitor Set
Conditions: purified Renilla luciferase, luminescence; series mostly up to 57.5 µM; activity change, negative = inhibition: at the top concentration
Outline: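 Purified R. reniformis luciferase (1 nM final) with 5 uM coelenterazine h in 50 mM Tris acetate pH 7.5, 100 uM NaCl, 0.01% Tween-20, 0.05% BSA. A titration, about 60 uM to 300 pM; luminescence read after about 2 min.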

Sequence of Coelenterazine h 2-monooxygenase (Renilla reniformis) (P27652 whole entry, looked up): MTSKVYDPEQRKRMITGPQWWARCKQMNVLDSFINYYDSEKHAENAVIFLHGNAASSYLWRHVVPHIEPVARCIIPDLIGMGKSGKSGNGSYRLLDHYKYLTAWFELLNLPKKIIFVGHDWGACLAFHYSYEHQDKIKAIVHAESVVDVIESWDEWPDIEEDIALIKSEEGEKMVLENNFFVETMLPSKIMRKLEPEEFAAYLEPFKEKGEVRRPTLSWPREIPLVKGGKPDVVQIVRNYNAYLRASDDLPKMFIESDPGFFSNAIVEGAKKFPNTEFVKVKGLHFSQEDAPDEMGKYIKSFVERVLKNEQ

Activity change, negative = inhibition, inactive:
CC(C)(CO)CNC(=O)c1ccc2[nH]c(O)c(N=Nc3ccc(S(N)(=O)=O)cc3)c2c1 11.9%
NC(=O)c1cccc(Nc2nccc(Nc3cccc(F)c3)n2)c1 21.5%
O=C1NC(=O)C(c2ccccc2)=C1Nc1ccccc1 16.4%
O=C(OC1CNC(C#Cc2cc3ncnc(Nc4ccc(OCc5cccc(F)c5)c(Cl)c4)c3s2)C1)N1CCOCC1 (stereo not given) 25.9%
O=C(Nc1n[nH]c2cc(-c3ccccc3)ccc12)C1CC1 34.2%
CCS(=O)(=O)c1ccc(OC)c(Nc2ncc(-c3cccc(-c4ccccc4F)c3)o2)c1 11.3%
COC(=O)Nc1nc2ccc(S(=O)(=O)c3ccc(NC(=O)Nc4cc(C(F)(F)F)ccc4F)cc3)cc2[nH]1 16.9%
COc1cc(C)c(N(C)C(=O)CN(C)C)cc1Nc1nc(Nc2cccc(F)c2C(N)=O)c2cc[nH]c2n1 56.2%
CS(=O)(=O)Nc1cccc(-c2ccc3c(NC(=O)C4CC4)n[nH]c3c2)c1 17.4%
Fc1ccc(-c2cc(-c3cn[nH]c3-c3ccccn3)ccn2)cc1 38.8%
O=S1CCN(Cc2ccc(-c3ccc4ncnc(Nc5ccc(OCc6ccccc6)c(F)c5)c4c3)o2)CC1 27%
CC(=O)Nc1cccc(C#Cc2cncnc2Nc2ccc(OCc3cccc(F)c3)c(Cl)c2)n1 12.4%
Cc1ccc(-c2cc3c(NC(=O)C4CC4)ncnc3o2)cc1 6.69%
Fc1ccc(Nc2nccc(-c3c(-c4ccc(C(F)(F)F)cc4)nn4ncccc34)n2)cc1F 3.07%
COc1cc2ncn(-c3cc(OCCc4ccccc4)c(C(N)=O)s3)c2cc1OC 13.2%

— PubChem BioAssay AID652015 (National Center for Advancing Translational Sciences (NCATS), 2013)
